Measurements taken from ChEMBL document CHEMBL4513216, “Probing the Open Global Health Chemical Diversity Library for Multistage-Active Starting Points for Next-Generation Antimalarials” (ACS Infect Dis, 2020).
Out of some 68,000 compounds screened, about 2,700 (4%) showed an effect of 50% or more. The full list was thinned out, with strong results kept by preference.

Tested on: Plasmodium berghei
Assay: Screen against P. berghei liver stage (PbLuc), transformed with Luciferase, at 2uM
Assay type: functional, HepG2
Settings: tested at 2 uM

Compared with `O=C(NC1CCC1)c1n[nH]c2c1CNCC2`, `NC(=O)c1cn(CC2CC2)c(C2CC2)n1` is higher in INHIBITION: -29.3% for the first, -4.87% for the second.

Compared with `Cc1cc(C)n(C2CCCN(C(=O)CCCc3ccccn3)C2)n1` (stereo not drawn), `Cc1nc(C)n(C2CCCN(C(=O)CCCc3ccccn3)C2)n1` (stereo not drawn) is higher in INHIBITION: -5.15% for the first, 70.27% for the second.

Compared with `Cc1nc(C)n(C2CCCN(C(=O)CCCOc3ccccc3)C2)n1` (stereo not drawn), `Cc1nc(C)n(C2CCCN(C(=O)COc3ccccc3)C2)n1` (stereo not drawn) is higher in INHIBITION: -17.71% for the first, -2.9% for the second.

First: COc1ccccc1CC(=O)N1CCCC(n2nc(C)cc2C)C1 (stereo not drawn)
Second: COc1ccccc1CC(=O)N1CCCC(n2nc(C)nc2C)C1 (stereo not drawn)
The INHIBITION of the first is lower: -7.5% for the first, 59.23% for the second.

Going from `CCc1nnc(CN2CCOC(Cn3cc(C)cn3)C2)o1` (stereo not drawn) to `CC(=O)Nc1nc(CN2CCOC(Cn3cncn3)C2)cs1` (stereo not drawn), the INHIBITION rises from -50.23% to -0.13%.

Compared with `O=C(O)c1cc(C2=CCCCC2)cc(S(=O)(=O)NCc2ccccn2)c1`, `Cc1ccc(C)c(NS(=O)(=O)c2cc3c(c(C(=O)O)c2)OCCO3)c1` is lower in INHIBITION: 40.88% for the first, -5.09% for the second.

Compared with `CC(C)(C)n1ncc(NCC(O)c2ccccc2C(F)(F)F)c(Cl)c1=O` (stereo not drawn), `N#Cc1ccc(C(=O)N2CCC3(CC2)C(=O)Nc2ccccc23)cn1` is higher in INHIBITION: 6.26% for the first, 24.88% for the second.

Compared with `OC1(CNCCc2csc(-c3ccncc3)n2)CCCNC1` (stereo not drawn), `O=C(c1ccncc1)N1CCC2(CC1)C(=O)Nc1ccccc12` is higher in INHIBITION: 10.72% for the first, 49.25% for the second.

Going from `Fc1ccc(CN2CC[C@H]3O[C@@H](COCC4CCOCC4)CC[C@H]32)cc1` to `C1CN(CC2CC2)C(COCC2CC2)c2nnn(CC3CC3)c21` (stereo not drawn), the INHIBITION rises from 32.31% to 61.44%.

Going from `Cn1cncc1-c1nnc([C@H]2CCN(CC(C)(C)C)C2)o1` to `Cn1nc2c(cc1=O)CN(Cc1nc(C(C)(C)C)no1)CC2`, the INHIBITION rises from -23.78% to 12.91%.

Going from `CN(CCCOc1ccccc1Cl)C(=O)CN1CCCCCC1=O` to `CN(CCCOc1ccccc1Cl)C(=O)CN1CCNC1=O`, the INHIBITION falls from 50.42% to -9.33%.

First: CN(CCCOc1ccccc1Cl)C(=O)CN1C(=O)CCNC1=O
Second: CCCOc1ccccc1CN[C@@H]1CCC[C@H]1Cc1cc(C)no1
The INHIBITION of the first is higher: 27.67% for the first, 3.28% for the second.

First: COC(C)(C)C(=O)N1Cc2cnc(C(C)(C)C)nc2C1
Second: Cc1n[nH]c(C2CN(C(=O)c3cc(C)sc3C)CCO2)n1 (stereo not drawn)
The INHIBITION of the first is lower: -82.18% for the first, 40.13% for the second.

Compared with `CC(OCC1CC1)C(=O)Nc1cccc(C(=O)Nc2ccccn2)c1` (stereo not drawn), `CCN(Cc1cccc2c1OCO2)C(=O)NCc1ccccn1` is higher in INHIBITION: -5.74% for the first, -5.39% for the second.

Compared with `CCC[C@H]1CN(c2cncc(C(=O)N3CCCCC3)n2)C[C@@H]1N(C)C`, `O=C(C1CCCCC1)N1C[C@@H]2CCN(c3cnccn3)C[C@@H]2C1` is higher in INHIBITION: -16.39% for the first, 50.17% for the second.

Going from `Cc1nc(-c2ccoc2)n(CC(=O)NCC(C)C)c1C` to `Cc1nc(-c2ccoc2)n(CC(=O)N(C)CC(C)C)c1C`, the INHIBITION rises from 19.53% to 64.82%.

Going from `CCOC(=O)CNC(=O)Cn1c(-c2ccoc2)nc(C)c1C` to `O=C(Cn1ccc2cc(Br)ccc21)NCc1ccc(C(=O)O)cc1`, the INHIBITION rises from -19.53% to 18.15%.

Going from `O=C(Nc1ccccc1)C1CN(C(=O)c2cccs2)CC12CCOCC2` (stereo not drawn) to `CNC(=O)[C@H]1C[C@H]2CN(C(=O)Nc3ccccc3)C[C@@H]1O2`, the INHIBITION rises from -36.65% to 7.35%.

Going from `CC1COCCN1Cc1nc(-c2ccc(F)cc2)no1` (stereo not drawn) to `O=C(Cc1ccc(F)cc1)N1CCn2cc(Cn3cncn3)nc2C1`, the INHIBITION rises from -24.5% to 37.2%.

First: O=C(c1cnccn1)N1C[C@@H]2CCN(c3cnccn3)C[C@@H]2C1
Second: CCC(=O)N1C[C@@H]2CCN(c3cnccn3)C[C@@H]2C1
The INHIBITION of the first is lower: 24.95% for the first, 40.28% for the second.

First: CCCC(=O)N1C[C@@H]2CCN(c3cnccn3)C[C@@H]2C1
Second: CC(C)CC(=O)N1C[C@@H]2CCN(c3cnccn3)C[C@@H]2C1
The INHIBITION of the first is higher: 50.72% for the first, 20.51% for the second.

First: O=C(C1CCCC1)N1C[C@@H]2CCN(c3cnccn3)C[C@@H]2C1
Second: Cc1ocnc1C(=O)N1CC[C@@H](O)[C@@H](O)[C@H](N2CCC(F)(F)CC2)C1
The INHIBITION of the first is higher: 28.75% for the first, 7.4% for the second.

Compared with `Cc1noc(C)c1CN1C(=O)[C@@H]2CC[C@H]1CN(Cc1cscn1)C2`, `O=C(Cc1cccs1)N1C[C@H]2CC[C@@H](C1)N(Cc1ccccn1)C2=O` is higher in INHIBITION: -55.91% for the first, 14.63% for the second.

First: Cc1ccccc1SC1CCN(C(=O)C2[C@H]3CNC[C@@H]23)CC1 (stereo partly drawn)
Second: CC(=O)N1C[C@@H](c2ccsc2)[C@@H]2CN(Cc3ccccc3Cl)CC[C@@H]21
The INHIBITION of the first is higher: 2.49% for the first, -27.6% for the second.

First: O=C(CCCn1cncn1)N1CCCC1c1noc(C2CC2)n1 (stereo not drawn)
Second: Cc1nc(CN2CCCC2c2noc(C3CC3)n2)nc2ccccc12 (stereo not drawn)
The INHIBITION of the first is lower: 8.65% for the first, 22.29% for the second.

Going from `CN1CCC(O)(CNC(=O)c2cc(COc3cccc(F)c3)[nH]n2)CC1` to `COCCOCC(=O)N1C[C@@H]2CC[C@H](Oc3cccc(F)c3)[C@@H]2C1`, the INHIBITION rises from -13.79% to 24.06%.

Compared with `CCCS(=O)(=O)N1CCOC2(CCCN(c3ccc(C)nn3)C2)C1` (stereo not drawn), `CN1CCC(c2cccc(NCc3nccn3C)n2)CC1` is higher in INHIBITION: -15.73% for the first, 29.25% for the second.

First: CCc1ccc(NC(=O)N2C[C@@H]3C[C@H](C(=O)NC)[C@H](C2)O3)cc1
Second: CNC(=O)[C@H]1C[C@H]2CN(C(=O)Nc3ccc(F)cc3)C[C@@H]1O2
The INHIBITION of the first is lower: -56.73% for the first, 56.15% for the second.

Going from `Cn1nnc2c1CCN(CC1CC1)C2COCC1CC1` (stereo not drawn) to `C1CC(CN2CCc3c(nnn3CC3CC3)C2COCC2CC2)C1` (stereo not drawn), the INHIBITION falls from -10.89% to -38.23%.

First: COc1cc(Cl)c(NC(=O)NCCn2cccc2)cc1OC
Second: COc1cc(C)c(NC(=O)NCCn2cccc2)cc1OC
The INHIBITION of the first is lower: -23.44% for the first, 74.18% for the second.

Compared with `COc1cc(C)c(NC(=O)CCn2cccc2)cc1OC`, `COCC(O)CN(C)C(=O)NCc1ccc(-c2ccn[nH]2)cc1` (stereo not drawn) is lower in INHIBITION: 30.42% for the first, -0.21% for the second.

`COc1ncc(C(=O)N2CCC3(CC2)C(=O)Nc2ccccc23)cn1` gave an INHIBITION of 50.32%.
